# High-throughput results as filed in PubChem.
# CYP2C9 inhib – blocks human cytochrome P450 2C9; P11712; CYP2C9 Supersomes, luciferin-H conversion, luminescence; inhibition, % at 5 µM; actives 20% (n = 96,000);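 active = blocking of liver enzyme CYP2C9 beyond about 50% at 5 µM, limit read from the data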
# D1 allo mod – D1 dopamine receptor (human) allosteric modulation; B-score at 10 µM; HEK293 D1, CRE-luciferase, dopamine EC30 potentiation; actives deviate in either direction; P21728; actives 5.9% (n = 58,000);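 active = luminescence count or its row- and column-corrected plate score outside the 99.7% band of the plate's sample wells, on either side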
# CYP2C19 act – increases human CYP2C19 enzyme activity. P33261. recombinant CYP2C19, luciferin-H EGE luminescence; stronger effect = higher value; 0 = fully inhibited enzyme, 1 = untreated enzyme. activation factor at 5 µM. 96,000 tested, under 10 active;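 active = activation factor of at least 2 at 5 µM in the primary screen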;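 note: 0 = wells with 2.5 mM tranylcypromine and 1 = vehicle-only wells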
# Target sequence (P33261 whole entry, looked up): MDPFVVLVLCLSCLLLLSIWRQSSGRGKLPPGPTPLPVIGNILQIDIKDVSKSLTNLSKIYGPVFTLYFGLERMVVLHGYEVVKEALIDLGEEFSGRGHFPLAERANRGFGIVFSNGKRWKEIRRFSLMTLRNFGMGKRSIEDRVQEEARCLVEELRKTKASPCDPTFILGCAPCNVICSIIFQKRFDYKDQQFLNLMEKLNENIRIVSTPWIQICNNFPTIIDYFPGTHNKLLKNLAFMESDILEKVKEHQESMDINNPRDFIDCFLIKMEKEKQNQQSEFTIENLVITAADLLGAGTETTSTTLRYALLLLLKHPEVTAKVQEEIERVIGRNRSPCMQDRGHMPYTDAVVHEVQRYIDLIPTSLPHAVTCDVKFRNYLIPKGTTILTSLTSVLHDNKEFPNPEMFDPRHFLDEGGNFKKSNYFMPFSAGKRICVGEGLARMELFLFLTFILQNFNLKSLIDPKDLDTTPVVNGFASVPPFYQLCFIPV
# hDAT+cocaine – human DAT dopamine uptake with cocaine, either direction | LLC-PK1 hDAT cells, [14C]-dopamine uptake with cocaine IC80; actives deviate in either direction | actives 1.3% (n = 110,000) | B-score at 10 µM;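 active = Z score or B-score, a plate-position-corrected score, falls beyond the plate's 99.7% confidence bounds, in either direction; inactive = both scores lie inside the 99.7% bounds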;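 note: scored against the spread of the other compound wells on the same plate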
# CYP2C19 inhib – blocks human cytochrome P450 2C19; CYP2C19 Supersomes, luciferin-H EGE luminescence, 30 min; inhibition, % at 5 µM; actives 21% (n = 96,000);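 active = CYP2C19 inhibition above a set limit at 5 µM in the primary screen, cut at about 50% in these data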;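 note: plate controls were negative control wells for no effect and 2.5 mM tranylcypromine positive control for full effect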
# CYP2C9 act – CYP2C9 (human) activation | P11712 | recombinant CYP2C9, luciferin-H conversion, luminescence; stronger effect = higher value; factor 1 = untreated enzyme, 0 = blocked | activation factor at 5 µM | actives 1.4% (n = 96,000) | AID 1024;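 active = activation factor of 2 or more for CYP2C9 at a 5 µM dose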;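 note: 0 = sulfaphenazole-blocked wells and 1 = vehicle-only wells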
# D1 PAM confirm – D1 receptor (human) allosteric modulation, confirmed. actives 88% (n = 2,200). HEK293 D1 CRE-luciferase, dopamine EC30 potentiation; stronger effect = higher value. luminescence at 10 µM. AID 642. shares compounds with D1 allo mod;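 active = luminescence in either of two replicates above the same-plate mean plus 3 SD of the low-dose dopamine control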
# D1 no dopamine – secondary test of D1 modulators: activity without dopamine; shares compounds with D1 allo mod; HEK293 D1 CRE-luciferase, luminescence, no dopamine; stronger effect = higher value; luminescence at 10 µM; actives 0.8% (n = 1,900); AID 646; in the data active = luminescence above about 3900
# Isoprot counter – alters isoproterenol CRE-luciferase response in HEK293 cells | shares compounds with D1 allo mod | HEK293 D1 CRE-luciferase, isoproterenol EC30 counter-screen | calls only at 10 µM | actives 63% (n = 2,200);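 active = luminescence in either replicate above plate mean of wells with a partly effective reference agonist dose plus 3 SD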;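 note: isoproterenol raises cAMP through native beta-adrenoceptor Gs so signal bypasses D1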
# Numbers without * were called inactive; i = inactive; . = not tested or not shown; + = active, no number. The list is not random: actives were taken first. Their share in the collection is about 28%.
SMILES,CYP2C9 inhib,D1 allo mod,CYP2C19 act,hDAT+cocaine,CYP2C19 inhib,CYP2C9 act,D1 PAM confirm,D1 no dopamine,Isoprot counter
CCCCOC(=O)C1=C(N)OC2=C(C(=O)CCC2)[C@]12C(=O)N(C)c1ccccc12,23,-0.78,0.6,0.77,42,0.8,.,.,.
Cn1c(O)c(C(=O)c2ccccc2)c(=O)n(C)c1=O,4,8.4*,1,-0.022,-4,1,6612,1668,i
O=C(C1CCC(=O)N1Cc1ccc(F)cc1)N1CCC2(CC1)OCCO2 (stereo not drawn),19,0.098,0.7,0.66,27,0.8,.,.,.
CCCCc1nc2ccccc2c(=O)n1-c1ccc(O)cc1,.,3.7*,.,-0.0087,.,.,8012*,1524,+
CCOC(=O)c1c(C)n(Cc2ccco2)c2ccc(OC)cc12,29,3.9*,0.6,0.52,42,0.7,5008,1440,i
COc1ccc(-n2c(O)c(C(C)=NCCN3CCNCC3)c(=O)[nH]c2=O)cc1,-8,-1,1.1,0.75,-10,1.1,.,.,.
Cc1nc2ncnn2c(C)c1CCC(=O)N1CCC2(CC1)OCCO2,8,2.8*,1,-0.064,3,0.9,5300,1580,i
CCOC(=O)C(O)(c1ccc(N(C)C(=O)COc2ccccc2)cc1)C(F)(F)F (stereo not drawn),.,.,.,-0.3,.,.,.,.,.
COC(=O)C1=C(c2cccc(OC)c2OC)C[C@@H]2CC[C@H]1N2C(=O)NC1CC1,.,.,.,-1.4,.,.,.,.,.
COc1cc(O)c(C(=O)O)c(-c2cc(O)c(O)cc2C)c1,.,.,.,-1.1,.,.,.,.,.
C1=C(CCNCc2ccccc2)CCCC1,19,.,0.3,-0.59,70*,0.8,.,.,.
Cn1c(=O)n(CC(=O)N2CCC3(CC2)OCCO3)c(=O)c2ccccc21,-6,0.16,0.7,-0.01,34,1.1,.,.,.
Clc1cccc(CN2CCCCC2c2cccnc2)c1 (stereo not drawn),54*,1.2,0.1,-0.3,95*,0.5,.,.,.
CCOC(=O)c1ccccc1NC(=O)c1c(O)[nH]c(=O)[nH]c1=O,.,.,.,-0.014,.,.,.,.,.
Cc1cc(S(=O)(=O)NC(C)C)ccc1OCC(=O)N1CCN(Cc2ccc3c(c2)OCO3)CC1,59*,0.95,0.4,1,63*,0.4,.,.,.
Cc1[nH]c2c(C(F)(F)F)cccc2c1CCN,-14,7.8*,1.1,0.0016,-10,1.1,5580,.,i
CCCSc1nc(O)c(CC)c(=O)n1C(C)CC (stereo not drawn),17,1.6,0.8,-0.024,22,0.8,.,.,.
CCCCn1c(O)c(C(CC)=NCc2ccc3c(c2)OCO3)c(=O)[nH]c1=O,82*,7.4*,0.3,-0.81,74*,0.2,12520*,1728,+
CC[C@@H](CO)C1CC2NC3CC4(c5ccccc5N(C)[C@@H]24)C(O)C31 (stereo partly drawn),.,.,.,-0.16,.,.,.,.,.
CC1(C)C(c2ccccc2)=NC(c2cccnc2)N1O (stereo not drawn),-5,1.8,0.7,1,29,1.1,.,.,.
Cc1nc2c(-c3ccc(F)cc3)c(C)nn2c(C)c1CCC(=O)N1CCC2(CC1)OCCO2,2,6.1*,0.6,1.1,41,1,7792*,1504,+
CCCCc1nc2ccccc2c(=O)n1-c1ccccc1[N+](=O)[O-],34,.,0.9,-0.18,13,0.7,.,.,.
COCCOC(=O)c1c(N)n(Cc2ccc(OC)cc2)c2nc3ccccc3nc12,83*,6.3*,0.4,0.76,64*,0.2,12708*,1440,+
COc1ccc(Cc2nccc3cc(OC)c(OC)cc23)cc1OC,.,13*,.,0.074,.,.,7016*,2184,+
CC(N)C(=O)c1ccco1 (stereo not drawn),9,-0.33,1,-0.22,1,0.9,.,.,.
CCCCc1nc2ccccc2c(=O)n1-c1ccc(Cl)cc1[N+](=O)[O-],-4,.,1,-1,4,1,.,.,.
CCOC(=O)C1=C(N)Oc2c(c(=O)oc3ccccc23)C12C(=O)N(C)c1ccccc12 (stereo not drawn),31,-0.85,0.9,0.33,10,0.7,.,.,.
